Bioassay records from PubChem.
This is a sample that favours compounds with a hit; in the whole collection about 1.5% have one here.
IL2 activator: IL-2 activation; IL-2 activation reporter assay, cell-based qHTS; stimulated with anti-CD3/CD4/CD28 beads; in transgenic mouse T cells; activation, % (series mostly up to about 46 µM); 360,000 compounds, 0.065% hits; AID 652025; in the data active = activation above about 50%; inconclusive = mostly about 30% to 49%; note: 0% is about no effect
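Readout is EGFP and DsRed signal by fluorescent plate cytometry after 18 h at 37 degrees C. Transgenic mouse T cells (750/well) received compound for 60 min before bead stimulation (anti-CD3, anti-CD4, anti-CD28); memory T cells served as non-tolerant control.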
Nrf2 ARE act: Nrf2 pathway activation | AREc32 ARE-luciferase reporter (MCF7-derived line), luminescence, 24 h | Potency, µM (top dose mostly 46.1 µM), for the others: top-dose activation, most hits filed as activators | 410,000 compounds, 0.31% hits; note: potency is the fitted concentration of half-maximal effect; % of control where 0% means no effect; nearly all actives have a fitted effect of over 65% in size
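Luciferase luminescence (Steady-Glo, 30 min at room temperature) served as the read-out of ARE activation in AREc32 cells treated with compounds for 24 hr at 37 deg C.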
uPA generation: blocks generation of uPA at the cell surface | 330,000 compounds, 0.31% hits | AID 540303 | Potency, µM (highest dose often 38.3 µM), for the others: top-dose activity change, negative = inhibition, most hits filed as inhibitors | cell surface uPA generation assay, qHTS; active = well fitted inhibition curve with a large enough effect; inconclusive = small, poorly fitted or top-dose-only effect; inactive = no such curve, though single readings can be large or run the other way; tested in mouse RAW 264.7 cells; note: potency is the fitted concentration of half-maximal effect; % is set by controls: 0 for no effect and ±100 for the full control effect; nearly all actives have a fitted effect of over 55% in size
a7 integrin act: activates integrin-mediated alleviation for muscular dystrophy | alpha7betagal myoblasts, beta-gal FDG fluorescence, 48 h | Potency, µM (series often up to 38.3 µM), for inactives: at the top dose activation, usual class: activators | 350,000 compounds, 0.064% hits | AID 624291;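 note: potency is the fitted concentration of half-maximal effect; 100% = response of the positive control SU9516; nearly all actives have a fitted effect of over 60% in size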
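Alpha7betagal+/- myoblasts (passage 13) were plated 16-24 hr, then exposed to compounds (1:260 dilution of DMSO stock) for 48 hours at 37C. After MPER lysis, β-galactosidase reporter activity was read as FDG fluorescence (ex 480/em 540) after 30 minutes.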
ALOX12 inh: inhibitors of human 12S-lipoxygenase ALOX12 | Potency, µM (doses to about 108 µM), without a hit: top-dose activity change, negative = inhibition, actives largely listed as inhibitors | 580,000 compounds, 1.1% hits | P18054 | purified 12hLO, xylenol orange hydroperoxide absorbance; note: potency is the fitted concentration of half-maximal effect; % is set by controls: 0 for no effect and ±100 for the full control effect
Target sequence (P18054 whole entry, looked up): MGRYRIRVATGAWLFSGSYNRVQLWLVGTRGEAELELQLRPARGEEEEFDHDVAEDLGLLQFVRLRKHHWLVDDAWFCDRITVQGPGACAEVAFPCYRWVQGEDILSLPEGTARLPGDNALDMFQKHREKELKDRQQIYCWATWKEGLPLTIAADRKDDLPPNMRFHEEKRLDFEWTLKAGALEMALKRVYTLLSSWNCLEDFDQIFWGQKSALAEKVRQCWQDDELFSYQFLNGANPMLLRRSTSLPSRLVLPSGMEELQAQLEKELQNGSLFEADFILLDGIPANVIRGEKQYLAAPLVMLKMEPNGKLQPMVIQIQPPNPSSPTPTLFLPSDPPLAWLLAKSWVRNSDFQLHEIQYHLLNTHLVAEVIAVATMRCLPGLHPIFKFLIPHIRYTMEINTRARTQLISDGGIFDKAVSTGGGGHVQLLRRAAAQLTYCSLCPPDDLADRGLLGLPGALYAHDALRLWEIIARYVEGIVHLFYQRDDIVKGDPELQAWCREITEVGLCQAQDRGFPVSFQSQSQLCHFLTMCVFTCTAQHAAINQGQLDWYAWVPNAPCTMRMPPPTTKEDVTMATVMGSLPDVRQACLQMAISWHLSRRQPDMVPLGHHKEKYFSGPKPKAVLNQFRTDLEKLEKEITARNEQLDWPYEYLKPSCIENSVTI
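Purified human 12hLO (150 nM final) in 25 mM Hepes, 0.01% Triton X-100, pH 7.0 was preincubated 15 min at room temperature with compound. Then 40 uM arachidonic acid was added, 30 min. Hydroperoxide was read by Fe-XO absorbance ratio 573/405 nm.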
Active calls of the source: *; i = inactive; ? = inconclusive; . = no result shown; ! = not confirmed by another sample; [ ] = remark or other dose. Unless noted, calls come from the whole dose curve; as a rule, active = well fitted curve in the direction sought with a large enough effect; inconclusive = small, poorly fitted or top-dose-only effect, or another doubt; inactive = no such curve, though single readings can be large; an effect the other way counts as inactive or inconclusive.

SMILES	IL2 activator	Nrf2 ARE act	uPA generation	a7 integrin act	ALOX12 inh
O=C(Nc1cccc2ccccc12)c1ccc([N+](=O)[O-])o1	-1	?	?	-80%	-5%
CC(C)(C)c1ccc(-c2cc(C[C@H]3CNCC[C@H]3CC(=O)NCc3cccs3)no2)cc1	.	.	.	.	40µM*
COc1ccc2oc(C(=O)Nc3nc(C)cs3)c(C)c2c1	-1	23%	10µM*	?	22%
Cc1cc(O)c(NC(=O)c2ccco2)cc1C	-1	13µM*	4%	3%	?
CCCN1CCC2(Cc3ccccc3CN([S+](=O)([O-])c3ccccc3)C2)C1 (configuration not stated)	.	.	.	.	10%[6.33 µM]
NC(=S)c1ccc(S(N)(=O)=O)cc1	.	.	.	.	3.2µM*
COc1ccccc1Cc1c(-c2ccccc2)nc2c3ccccc3ccn12	.	.	.	.	0%
COc1ccc([N+](=O)[O-])cc1NC(=O)C(C)OC(=O)/C=C/c1ccco1 (configuration not stated)	0	13µM*	3%	-21%	?
FC(F)(F)c1ccc(-c2noc(CSc3nc4ccccc4o3)n2)cc1	.	.	.	.	18%
Cc1ccc2c(c1)c1c(n2CC(O)CNC2CCCCC2)CCCC1 (configuration not stated)	-4	-5%	?	-52%	28µM*
O=C1[C@H]2[C@@H](c3ccccc3)N[C@]3(CCCN(Cc4ccc(Cl)cc4)C3=O)[C@H]2C(=O)N1Cc1ccccc1	-3	0%	.	-11%	7.9µM*
N#CC1=C(N)OC2=C(C(=O)CC(c3ccc(Cl)cc3)C2)C1c1ccccc1Cl (configuration not stated)	.	.	.	.	16µM*
O=C(Nc1cccnc1)c1cc(Br)c(Br)s1	0	5%	2%	21%	20µM*
COc1ccc(-c2cc(C(=O)Nc3cccc(O)c3)no2)cc1	-2	-1%	5µM*	?	?
CC1=C(C(=O)OCc2ccccc2)C(c2ccccc2)NC(=O)N1CCCCCC(=O)O (configuration not stated)	-3	3%	5%	21%	0%
N#CC1=C(S)N(c2ccccc2)C(c2ccc(-c3ccc(Cl)c(Cl)c3)o2)NC1=O (configuration not stated)	0	0%	11%	9%	18µM*
Cc1nc(SCCO)c([N+](=O)[O-])[nH]1	0	0%	5%	2%	25µM*
Cn1cc(-c2cnc(Nc3cncnc3)c3c2CCO3)cn1	.	.	.	.	-2%[176 µM]
CCC1CCCCN1S(=O)(=O)c1ccc(NC(=O)c2cc(=O)c3cc(C)ccc3o2)cc1 (configuration not stated)	.	.	.	.	9%
CN(CCNC(=O)C1CCCN(c2cnn(Cc3ccccc3)c(=O)c2)C1)C1CCCCC1 (configuration not stated)	.	.	.	.	45%
Cc1ccsc1CN(CC1CCCO1)C(=O)COc1cc(C)c(Cl)c(C)c1 (configuration not stated)	.	.	.	.	1%
Cc1cc(C)c2c(N)c(C(=O)NN3CC(=O)N(c4cccc(Cl)c4)CC3=O)sc2n1	-4	0%	1%	-2%	0%
COc1ccc(N=Cc2ccccc2O)cc1	1	4%	-10%	3%	?
COc1ccc2cnn(CC(=O)Nc3ccc(Cl)cc3Cl)c(=O)c2c1OC	.	.	.	.	-8%
Cc1cccc(N=CC=C2OC(C)(C)C(C)(C)O2)c1	2	13%	-9%	-8%	-4%
SMILES	IL2 activator	Nrf2 ARE act	uPA generation	a7 integrin act	ALOX12 inh
COC(=O)N1CC=CC1(C)C(=O)NCc1cc(F)cc(C(F)(F)F)c1 (configuration not stated)	-3	22%	7.9µM*	-25%	2%
CCCOc1ccc2c(c1)sc1ncc(NC(=O)c3ccc(OC)c(OC)c3)c(=O)n12	.	.	.	.	0%
O=C(NCC1CC1)c1cccc(OC2CN(C3CCN(Cc4ccccc4)CC3)C2)c1	.	.	.	.	35%
CC(C)[C@@H]1CN(C(=O)c2nc3ccccc3[nH]c2=O)C[C@H]1NS(C)(=O)=O	.	.	.	.	12%
CC(=O)NCCNc1ncncc1-c1ccc(N(C)C)cc1	.	.	.	.	45µM*
CC(C)(C)C(=O)NC(=S)NCc1ccccc1	0	0%	4%	19%	40µM*
Oc1c(Br)cc(/C=N/n2c(-c3ccccc3)n[nH]c2=S)c(O)c1Br	-3	5%	-10%	-45%	.
Cc1ccc(C)c2sc(NC(=O)C3CC3)nc12	-3	11µM*	-11%	1%	-1%
CCN(CC)CCNC(=O)CN1C(=O)c2cccnc2Oc2ccc(C)cc21	.	-1%	.	.	1%
O=C(Nc1nnc(C2=COCCO2)o1)c1ccc(F)cc1	-4	-1%	2%	14%	381%
Cn1c(CO)cnc1S(=O)(=O)Cc1ccc([N+](=O)[O-])cc1	-2	0%	2%	-3%	i
CCCNC(=O)Cn1c(=O)/c(=C/c2ccc(-c3ccc([N+](=O)[O-])cc3)o2)s/c1=C\C(=O)C(C)(C)C	78*	8%	-1%	0%	?
COc1ccc(-c2nc(=S)[nH][nH]2)cc1	-1	0%	-1%	3%	?
Cc1ccc(CC2S/C(=N/N=C/c3ccco3)NC2=O)cc1 (configuration not stated)	0	4.5µM*	3%	2%	-1%
NS(=O)(=O)c1ccc(NC(=S)Nc2ccc(S(=O)(=O)N3CCCC3)cc2)cc1	1	0%	-1%	?	5%
Cc1ccc(-c2cc(C(=O)N3CC(C)OC(C)C3)c3ccccc3n2)o1 (configuration not stated)	-3	2%	-5%	0%	?
Cc1ccc(C)c(/C(O)=C2\C(=O)C(=O)N(c3nnc(C)s3)C2c2ccc(C(C)C)cc2)c1 (configuration not stated)	.	.	.	.	45µM*
NS(=O)(=O)c1ccc(Nc2nc(-c3ccc(F)cc3)cs2)cc1	-3	5%	-2%	-21%	40µM*
COc1cccc([S+](=O)([O-])N2CCC(c3nnc4n3C(C(=O)O)CC4)CC2)c1 (configuration not stated)	.	.	.	.	-13%[6.33 µM]
Cc1nc(NC2CCCC2)sc1C(=O)NCCC(C)C	.	.	.	.	20µM*
O=S(=O)(NCc1ccccc1Cl)c1ccc(-c2cnc(C3CC3)o2)cc1	.	1%	.	.	15%
CN(C(=O)COC(=O)c1cc2ccccc2cc1O)c1c(N)n(Cc2ccccc2)c(=O)[nH]c1=O	6	1%	-4%	-35%	?
CCOc1[nH]n(-c2ccccc2)c(=O)c1C=Nc1ccccc1	-4	4%	6.3µM*	0%	1%
CCc1ccc(S(=O)(=O)/N=C2\C=C(NS(=O)(=O)c3ccccc3)C(=O)c3ccccc32)cc1	0	-1%	-9%	-29%	?
Cc1ccc(NC(=S)NC(=O)c2ccc(F)cc2)cc1S(=O)(=O)Nc1ccccc1Cl	-6	2%	-4%	-26%	5µM*
SMILES	IL2 activator	Nrf2 ARE act	uPA generation	a7 integrin act	ALOX12 inh
COc1ccc(-c2nc3cnccn3c2NC2CCCCC2)cc1	.	.	.	.	-15%
COc1cc(CC2C(=O)Nc3ccccc32)cc(C)c1O (configuration not stated)	1	14%	5%	14%	-8%
O=C(NC(=S)NC12CC3CC(CC(C3)C1)C2)c1ccc(F)cc1	-1	4%	6%	-22%	22µM*
CCOc1ccc(-c2cc3c(=O)n(CCNC(=O)c4ccc(F)c(F)c4)ccn3n2)cc1	.	.	.	.	-5%
COc1ccc(CC(=O)N2CCCCC23Cc2ccccc2NC3=O)cc1 (configuration not stated)	.	.	.	.	-3%
CCOc1ccc(NC(=O)c2nnn3c2COC(c2ccc(Cl)cc2)C3)cc1 (configuration not stated)	.	.	.	.	45µM*
CC(C)COc1ccc(CNC(=S)Nc2ccccc2)cc1Cl	0	4%	-6%	22%	32µM*
